Compounds without any hit were thinned out: in the full panel of roughly 83,000, 20% have a hit.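 Note: values are percent growth. 100 is the growth of untreated cells, values between 100 and 0 indicate rising inhibition; between -100 and 0 indicates cell death.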 A number with no mark means an inactive call. Activity calls are given as the source filed them. The calls were made as follows: active = growth percent below 10; inactive = the rest.
How the values were obtained:
Assay in all cases: NCI-60 one-dose screen, 48 h (100 = growth as untreated, 0 = no growth, -100 = all killed)
SK-MEL-2 melanoma = details: 10 µM unless noted
EKVX NSCLC = details: 10 µM unless noted
SN12C renal = details: 10 µM unless noted
UO-31 renal = details: 10 µM unless noted
TK-10 renal = details: 10 µM unless noted
ACHN renal = details: 10 µM unless noted
CAKI-1 renal = details: 10 µM unless noted
A498 renal = details: 10 µM
HL-60(TB) leukemia = details: 10 µM unless noted
CCRF-CEM leukemia = details: 10 µM unless noted
MOLT-4 leukemia = details: 10 µM unless noted
RPMI-8226 leukemia = details: 10 µM unless noted
OVCAR-8 ovarian = details: 10 µM unless noted
OVCAR-5 ovarian = details: 10 µM unless noted
OVCAR-4 ovarian = details: 10 µM unless noted
SK-OV-3 ovarian = details: 10 µM unless noted
IGROV1 ovarian = details: 10 µM unless noted
OVCAR-3 ovarian = details: 10 µM unless noted
HS 578T breast = details: 10 µM unless noted
SR leukemia = details: 10 µM unless noted

Compound	growth (SK-MEL-2 melanoma)	growth (EKVX NSCLC)	growth (SN12C renal)	growth (UO-31 renal)	growth (TK-10 renal)	growth (ACHN renal)	growth (CAKI-1 renal)	growth (A498 renal)	growth (HL-60(TB) leukemia)	growth (CCRF-CEM leukemia)	growth (MOLT-4 leukemia)	growth (RPMI-8226 leukemia)	growth (OVCAR-8 ovarian)	growth (OVCAR-5 ovarian)	growth (OVCAR-4 ovarian)	growth (SK-OV-3 ovarian)	growth (IGROV1 ovarian)	growth (OVCAR-3 ovarian)	growth (HS 578T breast)	growth (SR leukemia)
C[Se]C(=O)c1ccccc1OC(C)=O	75.4%	33.2%	69%	33%	27.5%	85.9%	64.4%	66.5%	32.8%	63.3%	54.8%	88.6%	35.1%	54.3%	85.3%	118%	46.1%	55.3%	35.3%	–
CCCCCCCOC(C(=O)OCCN(CC)CC)(c1ccccc1)c1ccccc1	103%	76.1%	93.6%	69%	77.8%	92.3%	65.4%	82.4%	79.1%	82.5%	70.3%	72.4%	104%	91.3%	81.6%	104%	68.7%	94.1%	94.5%	–
C[C@@]12CC[C@@H](O)C[C@@H]1CC[C@H]1[C@H]2CC[C@@]2(C)[C@H](c3ccc(=O)oc3)CC[C@@]12O	-29.7% (active)	-86.4% (active)	-24.9% (active)	-96.2% (active)	-81.4% (active)	-90% (active)	-83.5% (active)	-29.9% (active)	-30.6% (active)	-9% (active)	-26.7% (active)	-14.8% (active)	-63.3% (active)	-86.2% (active)	-76.3% (active)	-11.9% (active)	-28.7% (active)	-84.8% (active)	-14% (active)	–
OCc1ccc2c(c1)OCO2	99.5%	96.3%	101%	88%	91.7%	104%	93.2%	111%	96.1%	102%	–	102%	95.7%	97%	101%	95.6%	106%	107%	97.1%	95.5%
O=C(CCl)c1ccc([N+](=O)[O-])o1	-7.05% (active)	96.2%	-38.1% (active)	-8.81% (active)	-39.4% (active)	-40.6% (active)	-95.1% (active)	101%	-68.9% (active)	-74.9% (active)	-52.8% (active)	-47.7% (active)	8.79% (active)	-72.8% (active)	2.25% (active)	102%	1.46% (active)	-100% (active)	40.9%	–
CC[C@H](C)[C@H](NC(=O)c1cccn1C)C(=O)N(C)[C@H](C[C@@H](OC(C)=O)c1nc(C(=O)N[C@@H](Cc2ccccc2)C[C@H](C)C(=O)OC)cs1)C(C)C	20.4%	54.3%	24.2%	38.9%	27.5%	30%	25.1%	-2.8% (active)	-36.7% (active)	18.7%	–	18.6%	15.6%	43.5%	46.9%	10.8%	23%	-3.92% (active)	27%	14.4%
O=C1C(Cl)=C(N2CCOCC2)C(=O)c2ccccc21	119%	96.9%	105%	51.8%	127%	78.4%	6.93% (active)	93.8%	-36.6% (active)	-27.6% (active)	–	-3.69% (active)	68.2%	119%	37.7%	110%	-47.2% (active)	-58.3% (active)	116%	-37.1% (active)
CC1=C(CN)C2=C(C)C3(CC3)[C@@](C)(O)C(=O)C2=C1	98.5%	102%	90.2%	90.3%	102%	97.3%	94.7%	68.6%	88.2%	110%	96.7%	114%	84.2%	97.9%	93.2%	102%	94.8%	101%	86%	–
CCn1nccc1NC(=O)C(=O)c1cn(Cc2ccc(F)cc2)c2cccc(OC)c12	48.2%	81.6%	86.9%	47.5%	120%	85.3%	98.6%	94.1%	56.8%	76.6%	66.4%	59.9%	92.2%	96.8%	94.8%	100%	3.65% (active)	94%	89%	–
O=C(Nc1ccc(Br)cc1)c1cc(Br)cc(Br)c1O	-21.8% (active)	10.7%	-2.01% (active)	4.99% (active)	14.6%	-19.5% (active)	-6.11% (active)	32.2%	84.3%	13.5%	62.2%	-10.1% (active)	11.1%	9.56% (active)	–	-11.7% (active)	19.4%	32.9%	43.4%	–
COc1ccc(/C=C\c2cc(OC)c(OC)c(OC)c2)cc1NC(=O)/C=C/c1ccc(OC)c(OC)c1	66.9%	55.1%	43.5%	41.6%	91%	42%	42.3%	-1.67% (active)	-24.9% (active)	12.1%	17.3%	53.6%	44.4%	55.4%	58.7%	-19.5% (active)	55.1%	1.59% (active)	31.3%	–
O[C@H](CN1CC1)[C@@H](O)CN1CC1	87%	94.6%	41.1%	51.1%	101%	24%	-0.578% (active)	95.1%	30.7%	33.3%	–	88%	55%	103%	93.1%	49.5%	93.9%	101%	97.1%	16.9%
COc1cccc2c1c(C(=O)C(=O)Nc1ccn[nH]1)cn2Cc1ccc(F)cc1	93.8%	119%	100%	89%	51.7%	101%	46.7%	-72.9% (active)	115%	93.2%	97.5%	96.8%	101%	91.2%	110%	95.9%	84.7%	106%	100%	–
CC1[C@H](C)OC(=O)CC(O)CC(O)CC(O)CCC(O)C(O)C[C@]2(O)CC(O)C(C(=O)O)C(CC(OC3O[C@H](C)[C@@H](O)[C@H](N)[C@@H]3O)/C=C/C=C/C=C/C=C/CC/C=C/C=C/[C@H](C)[C@H]1O)O2 (stereo partly specified)	134%	104%	98.5%	93.2%	123%	90.8%	88.6%	114%	110%	90.6%	122%	106%	92%	95.4%	102%	110%	101%	109%	97%	–
COc1cc2c(c(OC)c1OC)-c1ccc([O-])c(=O)cc1[C@@H](NC(C)=O)CC2.COc1cc2c(c(OC)c1OC)-c1ccc([O-])c(=O)cc1[C@@H](NC(C)=O)CC2.[Cu+2]	-4.65% (active)	62%	43.5%	22.2%	71.7%	53.6%	34.1%	14.9%	-44.9% (active)	9.3% (active)	10.5%	15.3%	23.2%	54.3%	48.6%	17.2%	-0.159% (active)	-26.7% (active)	–	–
COc1ccc(C2=CC(c3ccc(OC)c(OC)c3)c3c(c4ccccc4oc3=O)O2)cc1OC (stereo unspecified)	8.03% (active)	30.4%	58.7%	21.8%	42%	52.7%	7.77% (active)	-3.43% (active)	-59.9% (active)	-6.1% (active)	11.9%	-48.5% (active)	36.2%	60.2%	42.8%	25.6%	–	-16.3% (active)	-5.68% (active)	–
